In PubChem BioAssay (NCI):
This is part of a sample that, as a whole, favours compounds with a hit. Of some 83,000 tested, about 20% had one in any assay.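 Testing used 96-well plates and a 48-hour single-concentration exposure. Example: -40 means 40% of the starting cells died.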 Values without a mark were called inactive. Active and inactive are the calls of the source. How the source made its calls: active means growth percent below 10; inactive means the rest.

System: NCI-H460 lung
Experiment: NCI-60 one-dose screen, 48 h (100 = growth as untreated, 0 = no growth, -100 = all killed)
Settings: 10 µM

Structure (SMILES) | growth
C=C/C(C)=C/C[C@]1(C)[C@H](C)[C@@H](OC(=O)CCC)[C@H](O)[C@@]23C(=C[C@H](OC)C[C@@H]12)[C@@H](OC(=O)CCC)O[C@H]3OC(C)=O | 2.97% (active)
Fc1ccc2[nH]cc(-c3nc(-c4ccsc4)cs3)c2c1 | 121%
CN1CCc2c(sc3nc4n(-c5ccc(Cl)cc5)cnn4c(=O)c23)C1 | 124%
Nc1ccc(-c2cccs2)cc1NC(=O)c1ccc(CCCC(=O)Nc2ccc(C3CC3N)cc2)cc1 (stereo unspecified) | 38%
CCOC(=O)c1sc2ncnc(Nc3ccc(NC(=O)Nc4ccc(Cl)cc4)cc3)c2c1C | 41.1%
CCNc1nc(C(F)(F)F)nc2c1sc(=S)n2-c1ccccc1 | 100%
COc1ccc([C@H]2[C@H](C(=O)Nc3cccnc3)c3ccccc3C(=O)N2c2ccccc2)cc1 | 91.4%
O=C(CCCCNC(=O)c1nc(-c2ccccc2)n(-c2ccccc2)n1)NO | 78.1%
COc1cc(CNC(=O)C2CSC3(C)c4ccccc4C(=O)N23)cc(OC)c1OC (stereo unspecified) | 106%
COc1cc2c3c(n(C4CCNCC4)c(=O)c2cc1OC)-c1cc2c(cc1C3=O)OCO2 | -66.2% (active)
C[C@@H](O)[C@H]1C(=O)N2C(C(=O)O)=C(SC3CN[C@H](C(=O)N(C)C)C3)[C@H](C)[C@H]12 (stereo partly specified) | 102%
COc1cc2c3c(n([C@@H]4CCOC4)c(=O)c2cc1OC)-c1cc2c(cc1C3=O)OCO2 | 4.11% (active)
CCOC(=O)c1sc2ncnc(Nc3ccc4c(cnn4C(=O)Nc4ccc(C)c(Cl)c4)c3)c2c1C | 114%
CN1C(C(=O)Nc2ccccn2)=C(O)c2sc(Cl)cc2S1(=O)=O | 99.9%
CCCN1CN2C(=O)N3CN(CCC)CN4C(=S)N(C1)C2C34 (stereo unspecified) | 112%
COc1ccc(-c2cc(-c3cc(OC)ccc3OC)nc(N)c2C#N)cc1 | 52.5%
c1cncc(-c2csc(-c3c[nH]c4ccccc34)n2)c1 | 97%
c1cnc2[nH]cc(-c3nc(-c4ccsc4)cs3)c2c1 | 109%
COc1ccc(-c2nn(-c3cccc(Cl)c3)cc2C=C(C#N)C#N)cc1 | 1.56% (active)
CCOC(=O)c1sc2ncnc(Nc3ccc4c(cnn4C(=O)Nc4ccccc4)c3)c2c1C | 49.2%
CCCCCC(=O)O[C@]1(C(C)=O)CCC2C3CCC4=CC(=O)CC[C@]4(C)C3CC[C@@]21C (stereo partly specified) | 15.2%
CCn1cc(CNc2ccc(C(=O)Nc3ccc4ccccc4c3)cc2)c(C)n1 | 62.9%
O=c1[nH]c(=O)n(C2C[C@H](O)[C@@H](CO)O2)cc1C(F)(F)F (stereo partly specified) | 113%

System: NCI-H522 lung
Experiment: as above
Settings: 10 µM

Structure (SMILES) | growth
Cc1c2c[n+](C(C)C)ccc2c(C)c2c1[nH]c1ccccc12 | 2.71% (active)
Cc1ccc(-n2c(C)nn3c(=O)c4c5c(sc4nc23)CN(C)CC5)cc1 | 71.5%
CCCCCCCCCCCCCCCCCC[n+]1ccc2c(C)c3c(c(C)c2c1)c1cc(O)ccc1n3CC | 29.2%
Cc1c2cnccc2c(C)c2c1c1cc(O)ccc1n2C(C)C | -9.59% (active)
COc1ccc(C(=O)CSc2nc(-c3cc(OC)ccc3OC)cc(-c3ccc(OC)cc3)c2C#N)cc1 | 81.6%
CCn1c2ccc(O)cc2c2c(C)c3c[n+](C)ccc3c(C)c21 | -0.0478% (active)
N#Cc1c(-c2ccc(Cl)cc2)cc(-c2cc(O)ccc2O)nc1N | -8.49% (active)
CN1CCc2c(sc3nc4n(-c5ccc(Cl)cc5)c(=O)[nH]n4c(=O)c23)C1 | 77.9%
Cn1c2ccccc2c2c3[nH][nH]c(=O)c3c3c4ccccc4[nH]c3c21 | 4.72% (active)
O=C1c2c(c3c4ccccc4n(CCCCCCN4CCOCC4)c3c3[nH]c4ccccc4c23)C(=O)N1O | 67.3%
Nc1ccccc1NC(=O)c1ccc(CCCC(=O)Nc2ccc(C3CC3N)cc2)cc1 (stereo unspecified) | -34.4% (active)
Nc1nc(-c2cccnc2)nc2c1sc(=S)n2-c1ccccc1 | 83.4%
COc1cc2c3c(n([C@H]4CCOC4)c(=O)c2cc1OC)-c1cc2c(cc1C3=O)OCO2 | 15.8%
C=C/C(C)=C/C[C@]1(C)[C@H](C)[C@@H](OC(=O)CCC)[C@H](O)[C@@]23C(=C[C@H](OC)C[C@@H]12)[C@@H](OC(=O)CCC)O[C@H]3OC(C)=O | -80.9% (active)
Fc1ccc2[nH]cc(-c3nc(-c4ccsc4)cs3)c2c1 | 79.2%
CN1CCc2c(sc3nc4n(-c5ccc(Cl)cc5)cnn4c(=O)c23)C1 | 94.1%
O=C(CCCNC(=O)c1nc(-c2ccccc2)n(-c2ccccc2)n1)NO | 75.4%

Structure (SMILES) | growth
Nc1ccc(-c2cccs2)cc1NC(=O)c1ccc(CCCC(=O)Nc2ccc(C3CC3N)cc2)cc1 (stereo unspecified) | 53.6%
CCOC(=O)c1sc2ncnc(Nc3ccc(NC(=O)Nc4ccc(Cl)cc4)cc3)c2c1C | 54.1%
CCNc1nc(C(F)(F)F)nc2c1sc(=S)n2-c1ccccc1 | 70.4%
COc1ccc([C@H]2[C@H](C(=O)Nc3cccnc3)c3ccccc3C(=O)N2c2ccccc2)cc1 | 82.4%
O=C(CCCCNC(=O)c1nc(-c2ccccc2)n(-c2ccccc2)n1)NO | 27.7%
COc1cc(CNC(=O)C2CSC3(C)c4ccccc4C(=O)N23)cc(OC)c1OC (stereo unspecified) | 68.8%
COc1cc2c3c(n(C4CCNCC4)c(=O)c2cc1OC)-c1cc2c(cc1C3=O)OCO2 | -44.3% (active)
COc1cc2c3c(n([C@@H]4CCOC4)c(=O)c2cc1OC)-c1cc2c(cc1C3=O)OCO2 | 17.5%
CCOC(=O)c1sc2ncnc(Nc3ccc4c(cnn4C(=O)Nc4ccc(C)c(Cl)c4)c3)c2c1C | 68.8%
CCCN1CN2C(=O)N3CN(CCC)CN4C(=S)N(C1)C2C34 (stereo unspecified) | 91.7%
COc1ccc(-c2cc(-c3cc(OC)ccc3OC)nc(N)c2C#N)cc1 | 23.6%
c1cncc(-c2csc(-c3c[nH]c4ccccc34)n2)c1 | 73.5%
c1cnc2[nH]cc(-c3nc(-c4ccsc4)cs3)c2c1 | 79.4%
COc1ccc(-c2nn(-c3cccc(Cl)c3)cc2C=C(C#N)C#N)cc1 | -12.1% (active)
CCOC(=O)c1sc2ncnc(Nc3ccc4c(cnn4C(=O)Nc4ccccc4)c3)c2c1C | 64.5%
CCn1cc(CNc2ccc(C(=O)Nc3ccc4ccccc4c3)cc2)c(C)n1 | 74.7%
